Activity calls are given as the source filed them. Unless noted, calls come from the whole dose curve; as a rule, active = well fitted curve in the direction sought with a large enough effect in the repeat runs; inconclusive = weak or mixed curves; inactive = no such curve, though single readings can be large; an effect the other way counts as inactive or inconclusive.
What was measured:
[1] = qHTS assay to identify small molecule antagonists of the thyroid receptor (TR) signaling pathway - cell viability counter screen (AID 743064); note: nearly all actives have a fitted effect of over 50% in size; note: potency is the fitted concentration of half-maximal effect
How it was run: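 Fluorescence from CellTiter-Fluor, added after 23.5 h exposure at 37 °C, reported viability of GH3.TRE-Luc cells co-treated with compound and 1 nM T3. Measured in the same wells as the luciferase TR readout.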

[2] = qHTS assay to identify small molecule antagonists of the thyroid receptor (TR) signaling pathway (AID 743065); note: nearly all actives have a fitted effect of over 55% in size; note: potency is the fitted concentration of half-maximal effect
How it was run: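 Antagonism measured as loss of luciferase signal in GH3 cells stably carrying a TRE-luciferase reporter, co-treated with compound and T3 (1 nM final) for 23.5 h at 37 C. Viability was read in the same well by CellTiter-Fluor.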

[3] = tested on: thyroid hormone receptor (rat, GH3 cells); assay: qHTS assay to identify small molecule agonists of the thyroid receptor (TR) signaling pathway (AID 743066; calls by dose curve)
[4] = qHTS assay to identify small molecule antagonists of the estrogen receptor alpha (ER-alpha) signaling pathway - cell viability counter screen (AID 743074; calls by dose curve;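 note: HEK293 cells carrying ER-alpha-UAS-bla reporter stimulated with 17beta-estradiol; nearly all actives have a fitted effect of over 45% in size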)
[5] = target: Estrogen receptor (Homo sapiens) (UniProt P03372); assay: qHTS assay to identify small molecule agonists of the estrogen receptor alpha (ER-alpha) signaling pathway (AID 743075; calls by dose curve;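 note: HEK293 GripTite cells with ER-alpha and UAS-driven beta-lactamase reporter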; note: potency is the fitted concentration of half-maximal effect)
[6] = qHTS assay to identify small molecule antagonists of the estrogen receptor alpha (ER-alpha) signaling pathway using the BG1 cell line (AID 743080; calls by dose curve;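 note: BG1 cells stimulated with 17beta-estradiol alongside compound; nearly all actives have a fitted effect of over 25% in size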; note: potency is the fitted concentration of half-maximal effect)
How it was run: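 Luminescence from a 4×ERE-luciferase reporter in BG1-Luc-4E2 cells served as read-out. Cells, pre-cultured 5 days in stripped-serum phenol-red-free medium, were exposed to compound with 17beta-estradiol co-stimulation for 21.5 h at 37 C.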

[7] = qHTS assay to identify small molecule antagonists of the estrogen receptor alpha (ER-alpha) signaling pathway using the BG1 cell line - cell viability counter screen (AID 743081);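 note: compound given together with 17beta-estradiol as the ER stimulus; nearly all actives have a fitted effect of over 45% in size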; note: potency is the fitted concentration of half-maximal effect
Aromatase (Homo sapiens) = Aromatase (Homo sapiens) (UniProt P11511); assay: qHTS assay to identify aromatase inhibitors (AID 743083); note: nearly all actives have a fitted effect of over 55% in size; note: potency is the fitted concentration of half-maximal effect
[8] = qHTS assay to identify aromatase inhibitors - cell viability counter screen (AID 743084);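 note: cells stimulated with testosterone during compound exposure; nearly all actives have a fitted effect of over 55% in size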; note: potency is the fitted concentration of half-maximal effect
[9] = target: Aryl hydrocarbon receptor (Homo sapiens) (UniProt P35869); assay: qHTS assay to identify small molecule that activate the aryl hydrocarbon receptor (AhR) signaling pathway (AID 743085); note: nearly all actives have a fitted effect of over 15% in size; note: potency is the fitted concentration of half-maximal effect;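 for activation: HG2L7.5c1 human HepG2 liver cells with stably integrated DRE-driven firefly reporter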
How it was run: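 Cell line HG2L7.5c1 (human hepatoma, 20× DRE-luc). Plated, 5 h 37C, compound/DMSO added, 24 h 37C. CellTiter-Fluor 30 min 37C → fluorescence; then ONE-Glo 30 min RT → luminescence.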

[10] = qHTS assay to identify small molecule that activate the aryl hydrocarbon receptor (AhR) signaling pathway - cell viability counter screen (AID 743086);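 note: HepG2 liver cells carrying the AhR DRE luciferase reporter; nearly all actives have a fitted effect of over 45% in size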
How it was run: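 Cytotoxicity counter screen: CellTiter-Fluor signal (30 min, 37 C) in 4000 HepG2 cells/well carrying the DRE-luciferase reporter, following 24 h compound exposure at 37 C.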

[11] = target: Peroxisome proliferator-activated receptor gamma (Homo sapiens) (UniProt P37231); assay: qHTS assay to identify small molecule antagonists of the peroxisome proliferator-activated receptor gamma (PPARg) signaling pathway (AID 743191; calls by dose curve; note: nearly all actives have a fitted effect of over 30% in size; note: potency is the fitted concentration of half-maximal effect)
How it was run: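 Beta-lactamase reporter under UAS control in HEK293H PPARg-bla cells; compound treatment 17 h at 37C. Read-out: fluorescence intensity after 1 h room-temperature incubation with LiveBLAzer B/G FRET substrate.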

[12] = qHTS assay to identify small molecule antagonists of the peroxisome proliferator-activated receptor gamma (PPARg) signaling pathway - cell viability counter screen (AID 743194); settings: Potency: co-treated with 50 nM rosiglitazone unless noted; note: nearly all actives have a fitted effect of over 55% in size
How it was run: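 Viability was measured as CellTiter-Glo luminescence in GeneBLAzer PPARg UAS-bla HEK293H cells. These cells had been exposed 17 h at 37 C to compounds together with rosiglitazone at 50 nM final, with the beta-lactamase readout taken in the same wells.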

[13] = qHTS assay for small molecule agonists of the antioxidant response element (ARE) signaling pathway (AID 743202; active = well fitted activation curve with a large enough effect in the signal ratio in the repeat runs, not every such curve was filed as active; inconclusive = weak or mixed curves, or effect the other way; inactive = no such curve, though single readings can be large or run the other way; the % refers to the signal ratio)
How it was run: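 Beta-lactamase reporter activity, read as fluorescence intensity, reflects ARE/Nrf2 pathway induction in HepG2 cells after 16 h compound exposure at 37 C; substrate loading was 2 h at room temperature.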

[14] = qHTS assay for small molecule agonists of the antioxidant response element (ARE) signaling pathway - cell viability counter screen (AID 743203; calls by dose curve; note: nearly all actives have a fitted effect of over 55% in size)
How it was run: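 ATP content via CellTiter-Glo luminescence served as the viability measure. Cells: ARE-bla HepG2, 2,000 per well. Exposure: 16 hrs, 37C/5% CO2.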

[15] = qHTS assay for small molecule activators of the heat shock response signaling pathway - cell viability counter screen (AID 743209); note: nearly all actives have a fitted effect of over 50% in size; note: potency is the fitted concentration of half-maximal effect
How it was run: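 Compounds dissolved in DMSO were added to overnight-plated HSE-bla HeLa cells and left 5 h at 37 C. Cell viability was quantified by luminescence using CellTiter-Glo.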

[16] = qHTS assay for small molecule activators of the heat shock response signaling pathway (AID 743210; active = well fitted activation curve with a large enough effect in the signal ratio in the repeat runs, with a control signal flat, not every such curve was filed as active; inconclusive = weak or mixed curves; the % refers to the signal ratio;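 note: HeLa cells with beta-lactamase reporter driven by heat shock elements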)
How it was run: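 Fluorescence from a cleaved B/G FRET substrate (2.5 h, room temp) reports HSE-driven beta-lactamase in HeLa cells treated 5 h at 37 C with DMSO-dissolved compounds.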

[17] = target: Estrogen receptor (Homo sapiens) (UniProt P03372); assay: qHTS assay to identify small molecule agonists of the estrogen receptor alpha (ER-alpha) signaling pathway using the BG1 cell line (AID 743079); settings: BG1Luc4E2 cells, ERE-luciferase agonist, 22 h; activation: at 70.3 µM (top of the series); note: nearly all actives have a fitted effect of over 20% in size; note: potency is the fitted concentration of half-maximal effect
[18] = target: Peroxisome proliferator-activated receptor gamma (Homo sapiens) (UniProt P37231); assay: qHTS assay to identify small molecule agonists of the peroxisome proliferator-activated receptor gamma (PPARg) signaling pathway (AID 743094; active = well fitted activation curve with a large enough effect in the signal ratio in the repeat runs, not every such curve was filed as active; inconclusive = weak or mixed curves, or effect the other way; inactive = no such curve, though single readings can be large or run the other way; the % refers to the signal ratio)
How it was run: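 Agonism was assessed in a beta-lactamase reporter system, HEK293H cells with a stably integrated UAS-bla construct under PPARg control; the 17 h treatment at 37C preceded a 1 h room-temperature FRET substrate read.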
% is set by controls: 0 for no effect and ±100 for the full control effect.

Sequence of Estrogen receptor (Homo sapiens) (P03372 whole entry, looked up): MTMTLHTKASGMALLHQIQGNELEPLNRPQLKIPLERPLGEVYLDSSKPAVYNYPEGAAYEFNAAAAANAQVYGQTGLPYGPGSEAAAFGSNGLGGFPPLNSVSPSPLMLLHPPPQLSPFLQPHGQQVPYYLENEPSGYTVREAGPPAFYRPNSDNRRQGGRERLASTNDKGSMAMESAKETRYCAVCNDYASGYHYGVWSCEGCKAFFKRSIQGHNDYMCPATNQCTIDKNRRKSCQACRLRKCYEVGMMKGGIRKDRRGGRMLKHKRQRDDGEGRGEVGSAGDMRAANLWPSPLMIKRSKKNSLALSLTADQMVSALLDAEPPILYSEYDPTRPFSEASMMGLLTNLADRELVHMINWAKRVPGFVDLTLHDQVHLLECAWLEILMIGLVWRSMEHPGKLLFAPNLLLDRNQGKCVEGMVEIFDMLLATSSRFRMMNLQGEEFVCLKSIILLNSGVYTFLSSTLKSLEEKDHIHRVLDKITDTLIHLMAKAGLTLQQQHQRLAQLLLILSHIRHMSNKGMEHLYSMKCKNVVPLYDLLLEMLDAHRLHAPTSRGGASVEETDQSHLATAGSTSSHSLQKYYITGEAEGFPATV
Sequence of Aromatase (Homo sapiens) (P11511 whole entry, looked up): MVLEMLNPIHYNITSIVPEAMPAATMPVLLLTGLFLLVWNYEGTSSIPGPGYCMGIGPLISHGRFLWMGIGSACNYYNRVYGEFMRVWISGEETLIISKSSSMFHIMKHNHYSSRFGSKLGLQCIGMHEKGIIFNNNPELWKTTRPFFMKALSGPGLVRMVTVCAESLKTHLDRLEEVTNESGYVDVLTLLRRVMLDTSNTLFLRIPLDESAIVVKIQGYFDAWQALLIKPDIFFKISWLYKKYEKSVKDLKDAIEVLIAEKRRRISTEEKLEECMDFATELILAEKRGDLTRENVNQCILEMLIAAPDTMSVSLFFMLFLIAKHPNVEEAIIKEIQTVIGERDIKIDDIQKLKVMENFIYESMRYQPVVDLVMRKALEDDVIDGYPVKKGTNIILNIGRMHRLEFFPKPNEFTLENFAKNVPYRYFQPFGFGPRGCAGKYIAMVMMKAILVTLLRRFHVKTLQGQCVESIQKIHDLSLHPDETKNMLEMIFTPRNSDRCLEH
Sequence of Peroxisome proliferator-activated receptor gamma (Homo sapiens) (P37231 whole entry, looked up): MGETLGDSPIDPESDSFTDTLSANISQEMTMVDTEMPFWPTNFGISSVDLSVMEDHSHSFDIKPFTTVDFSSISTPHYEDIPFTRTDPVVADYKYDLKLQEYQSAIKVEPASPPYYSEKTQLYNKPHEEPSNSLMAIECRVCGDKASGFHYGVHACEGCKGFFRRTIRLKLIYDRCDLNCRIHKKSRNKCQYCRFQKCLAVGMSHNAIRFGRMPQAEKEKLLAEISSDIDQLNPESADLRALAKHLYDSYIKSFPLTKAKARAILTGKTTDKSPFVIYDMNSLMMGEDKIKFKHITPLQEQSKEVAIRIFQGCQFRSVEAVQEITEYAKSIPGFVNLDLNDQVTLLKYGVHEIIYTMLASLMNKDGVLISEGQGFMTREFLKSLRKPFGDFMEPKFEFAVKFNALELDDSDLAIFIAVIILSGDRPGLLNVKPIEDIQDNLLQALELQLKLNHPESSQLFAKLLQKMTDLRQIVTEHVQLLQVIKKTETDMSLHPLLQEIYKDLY
Sequence of Aryl hydrocarbon receptor (Homo sapiens) (P35869 whole entry, looked up): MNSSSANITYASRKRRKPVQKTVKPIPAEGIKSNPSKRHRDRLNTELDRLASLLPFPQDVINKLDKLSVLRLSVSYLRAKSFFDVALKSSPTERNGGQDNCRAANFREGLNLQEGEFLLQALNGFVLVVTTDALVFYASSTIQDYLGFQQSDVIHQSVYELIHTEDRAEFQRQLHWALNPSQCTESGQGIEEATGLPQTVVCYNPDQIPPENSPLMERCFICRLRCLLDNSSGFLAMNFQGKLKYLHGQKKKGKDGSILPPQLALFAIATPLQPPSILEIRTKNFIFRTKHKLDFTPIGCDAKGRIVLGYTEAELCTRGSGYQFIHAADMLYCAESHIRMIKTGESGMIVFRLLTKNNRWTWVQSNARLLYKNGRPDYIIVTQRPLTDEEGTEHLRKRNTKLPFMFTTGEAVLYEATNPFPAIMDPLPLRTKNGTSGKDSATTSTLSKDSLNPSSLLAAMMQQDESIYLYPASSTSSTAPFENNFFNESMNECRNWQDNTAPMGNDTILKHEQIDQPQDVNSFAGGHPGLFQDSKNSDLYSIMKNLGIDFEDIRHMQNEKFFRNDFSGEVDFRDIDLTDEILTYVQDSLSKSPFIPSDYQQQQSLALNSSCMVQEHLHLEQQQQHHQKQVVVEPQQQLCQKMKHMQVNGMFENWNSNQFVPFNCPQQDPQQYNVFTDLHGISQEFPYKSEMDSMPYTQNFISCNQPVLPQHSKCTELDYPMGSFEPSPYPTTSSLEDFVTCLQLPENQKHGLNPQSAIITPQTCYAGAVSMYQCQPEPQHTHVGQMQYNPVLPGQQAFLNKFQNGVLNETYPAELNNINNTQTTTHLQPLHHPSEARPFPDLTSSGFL

CCCCN(CCCC)C(=S)[S-].CCCCN(CCCC)C(=S)[S-].[Ni+2]
inactive: Potency [1] | Potency [2] | Potency [3] | Potency [4] | Potency [5] | Potency [6] | Potency [7] | Potency (Aromatase (Homo sapiens)) | Potency [8] | Potency [9] | Potency [10] | Potency [11] | Potency [12] | Potency [13] | Potency [14] | Potency [15] | Potency [16]

Nc1nc(N)nc(Cl)n1
inactive: Potency [1] | Potency [2] | Potency [3] | Potency [4] | Potency [5] | Potency [17] | Potency [6] | Potency [7] | Potency (Aromatase (Homo sapiens)) | Potency [8] | Potency [9] | Potency [18] | Potency [11] | Potency [12] | Potency [13] | Potency [14] | Potency [15] | Potency [16]

CNC(=O)O/N=C(\C)C(C)S(C)(=O)=O (stereo unspecified)
inactive: Potency [1] | Potency [2] | Potency [3] | Potency [4] | Potency [7] | Potency (Aromatase (Homo sapiens)) | Potency [8] | Potency [9] | Potency [10] | Potency [11] | Potency [13] | Potency [14] | Potency [15] | Potency [16]

CCCCn1cc[n+](C)c1 (tested in a mixture with another compound)
inactive: Potency [1] | Potency [2] | Potency [3] | Potency [4] | Potency [7] | Potency (Aromatase (Homo sapiens)) | Potency [8] | Potency [9] | Potency [10] | Potency [12] | Potency [14] | Potency [15]

CCOP(=O)(OCC)Oc1cc(C)nc(C(C)C)n1
inactive: Potency [1] | Potency [2] | Potency [3] | Potency [4] | Potency [7] | Potency (Aromatase (Homo sapiens)) | Potency [8] | Potency [9] | Potency [10] | Potency [12] | Potency [14] | Potency [15]

Cc1cnc2c(C(=O)O)c(Cl)ccc2c1
inactive: Potency [1] | Potency [2] | Potency [3] | Potency [4] | Potency [5] | Potency [17] | Potency [6] | Potency [7] | Potency (Aromatase (Homo sapiens)) | Potency [8] | Potency [9] | Potency [10] | Potency [11] | Potency [13] | Potency [14] | Potency [15] | Potency [16]

BrCCCBr
inactive: Potency [1] | Potency [2] | Potency [3] | Potency [4] | Potency [7] | Potency (Aromatase (Homo sapiens)) | Potency [8] | Potency [9] | Potency [10] | Potency [13] | Potency [14] | Potency [15] | Potency [16]

COP(=S)(OC)Oc1ccc([N+](=O)[O-])c(C)c1
active: Potency [9] 48.6 µM
inactive: Potency [1] | Potency [2] | Potency [3] | Potency [4] | Potency [5] | Potency [17] | Potency [6] | Potency [7] | Potency [8] | Potency [10] | Potency [11] | Potency [12] | Potency [14] | Potency [15]

CCCCON=O
inactive: Potency [1] | Potency [2] | Potency [3] | Potency [4] | Potency [7] | Potency (Aromatase (Homo sapiens)) | Potency [8] | Potency [9] | Potency [10] | Potency [18] | Potency [11] | Potency [12] | Potency [13] | Potency [14] | Potency [15] | Potency [16]

Oc1ccc2[nH]cc(CCCCN3CC=C(c4ccccc4)CC3)c2c1
active: Potency [1] 8.41 µM | Potency [2] 11.9 µM
inactive: Potency [3] | Potency [4] | Potency (Aromatase (Homo sapiens)) | Potency [8] | Potency [9] | Potency [14] | Potency [15]

c1ccc2nc(N3CCNCC3)ccc2c1
active: Potency [1] 29.8 µM | Potency [2] 29.8 µM
inactive: Potency [3] | Potency [5] | Potency [8] | Potency [9] | Potency [18] | Potency [11] | Potency [12] | Potency [15] | Potency [16]

CCOP(=O)(OCC)Oc1nc(Cl)c(Cl)cc1Cl
active: Potency [1] 60.8 µM | Potency [2] 24.2 µM | Potency [5] 12.2 µM [inconclusive] | Potency [6] 48.3 µM | Potency (Aromatase (Homo sapiens)) 27.1 µM | Potency [11] 1.37 µM
inactive: Potency [3] | Potency [7] | Potency [15]

O=C(NC(=O)c1ccccc1Cl)Nc1ccc(OC(F)(F)F)cc1
inactive: Potency [1] | Potency [2] | Potency [3] | Potency [4] | Potency [7] | Potency (Aromatase (Homo sapiens)) | Potency [8] | Potency [10] | Potency [18] | Potency [11] | Potency [12] | Potency [14] | Potency [15] | Potency [16]

O=Cc1ccccc1
inactive: Potency [1] | Potency [2] | Potency [3] | Potency [4] | Potency [7] | Potency [10] | Potency [12] | Potency [13] | Potency [14] | Potency [15] | Potency [16]

CC1CCCC1
active: Potency [11] 21.5 µM | Potency [15] 12.1 µM
inactive: Potency [1] | Potency [2] | Potency [3] | Potency [4] | Potency [7] | Potency (Aromatase (Homo sapiens)) | Potency [8] | Potency [9] | Potency [18] | Potency [14]

Clc1c(Cl)c(Cl)c(Cl)c(Cl)c1Cl
inactive: activity change, negative = cytotoxic [1] -0.947% [at 8.44 µM] | activity, negative = inhibition [2] 0.884% [at 8.44 µM] | activation [3] -1.24% [at 8.08 µM] | activity, negative = cytotoxicity [4] 18.2% [at 6.72 µM] | activity change, negative = cytotoxicity [7] 5.59% [at 8.47 µM] | activity change, negative = cytotoxicity [12] -5.6% [at 5.95 µM, co-treated with 50 nM rosiglitazone] | activation [13] -2.23% [at 8.36 µM] | viability change, negative = cytotoxic [14] 3.6% [at 8.36 µM] | activity change, negative = cytotoxicity [15] -0.0057% [at 5.95 µM] | activation [16] -2.21% [at 5.95 µM]

CC[C@]1(O)CC[C@H]2[C@@H]3CCC4=CCCC[C@@H]4[C@H]3CC[C@@]21C
inactive: Potency [1] | Potency [4] | Potency [6] | Potency [7] | Potency [9] | Potency [11] | Potency [12] | Potency [13] | Potency [14] | Potency [15] | Potency [16]
active: Potency [2] 8.41 µM | Potency [5] 0.0005 µM [inconclusive] | activation [17] 5.41%

O=C(NC(=O)c1c(F)cccc1F)Nc1ccc(Oc2ccc(C(F)(F)F)cc2Cl)cc1F
active: Potency [1] 43.3 µM | Potency [2] 38.6 µM
inactive: Potency [3] | Potency [4] | Potency [7] | Potency [8] | Potency [9] | Potency [10] | Potency [12] | Potency [14] | Potency [15]

Nc1ccc(N=Nc2ccccc2)cc1
inactive: Potency [2] | Potency [3] | Potency [5] | Potency (Aromatase (Homo sapiens)) | Potency [14] | Potency [15]
active: Potency [1] 56.1 µM | Potency [17] 14.1 µM | Potency [7] 43.3 µM | Potency [8] 24.3 µM | Potency [9] 26.5 µM

From PubChem BioAssay (Tox21)
